{"source": "PubChem BioAssay AID743314", "about": "(Broad Institute, 2014)", "note": "Results with a measured potency or affinity are listed apart. Inconclusive results are not listed. The source made the active and inactive calls.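 The calls were made as follows: active = fitted half-maximal concentration no higher than twice the top tested dose, in every repeat run; inconclusive = repeat runs disagree, poor fit, or flat partial inhibition; inactive = the rest.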"}
{"molecular_target": "Endoplasmic reticulum aminopeptidase 1 (Homo sapiens) (UniProt Q9NZ08)", "sequence (Q9NZ08 whole entry, looked up)": "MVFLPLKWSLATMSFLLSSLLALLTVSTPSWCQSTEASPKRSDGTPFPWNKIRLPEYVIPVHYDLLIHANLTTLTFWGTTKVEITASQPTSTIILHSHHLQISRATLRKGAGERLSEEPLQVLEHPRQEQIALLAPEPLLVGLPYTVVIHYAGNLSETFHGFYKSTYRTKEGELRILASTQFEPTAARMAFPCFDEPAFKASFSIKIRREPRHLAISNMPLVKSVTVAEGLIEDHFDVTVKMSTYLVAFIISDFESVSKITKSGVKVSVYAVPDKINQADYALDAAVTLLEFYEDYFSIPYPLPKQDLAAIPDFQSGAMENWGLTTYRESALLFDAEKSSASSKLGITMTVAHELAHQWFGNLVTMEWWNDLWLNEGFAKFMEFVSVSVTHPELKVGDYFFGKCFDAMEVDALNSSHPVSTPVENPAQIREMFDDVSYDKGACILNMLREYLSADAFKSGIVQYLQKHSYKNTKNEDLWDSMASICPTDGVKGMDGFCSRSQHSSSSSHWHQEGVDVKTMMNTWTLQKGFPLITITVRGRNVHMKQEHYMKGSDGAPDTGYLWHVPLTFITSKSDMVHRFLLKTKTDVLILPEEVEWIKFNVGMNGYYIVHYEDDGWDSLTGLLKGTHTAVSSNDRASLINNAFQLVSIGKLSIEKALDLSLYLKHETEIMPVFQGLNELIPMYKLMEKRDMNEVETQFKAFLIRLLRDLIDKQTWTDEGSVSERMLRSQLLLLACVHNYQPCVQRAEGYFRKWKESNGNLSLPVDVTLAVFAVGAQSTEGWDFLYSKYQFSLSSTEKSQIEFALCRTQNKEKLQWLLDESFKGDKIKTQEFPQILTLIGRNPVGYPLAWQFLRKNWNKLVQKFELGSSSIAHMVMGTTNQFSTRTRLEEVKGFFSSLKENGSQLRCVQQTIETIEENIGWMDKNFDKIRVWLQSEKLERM", "experiment": "inhibition of human ERAP1 enzyme activity – biochemical, cherry-pick, set 2, plate reader, dose response (AID 743314);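 also: 0% = neutral control wells and -100% = L-leucinethiol positive control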", "settings": "Recombinant ERAP1, Leu-AMC fluorescence, 60 min; series mostly up to 11 µM; activity change, negative = inhibition: at the top concentration"}
{"smiles": "CCOc1ccccc1OCCCC(=O)Nc1ccc(S(=O)(=O)Nc2cc(C)nc(C)n2)cc1", "activity change, negative = inhibition": "9.91% (inactive)"}
{"smiles": "C[C@@H]1CCCCO[C@@H](CN(C)C)[C@H](C)CN([C@@H](C)CO)C(=O)c2cc(NS(=O)(=O)c3ccc(Cl)cc3)ccc2O1", "activity change, negative = inhibition": "22.3% (inactive)"}
{"smiles": "Cc1noc(C)c1NC(=O)N(C)C[C@H]1Oc2c(NC(=O)Nc3ccc(F)cc3)cccc2C(=O)N([C@H](C)CO)C[C@H]1C", "activity change, negative = inhibition": "9.59% (inactive)"}
